Among the data in PubChem BioAssay (NCI) are growth values, retold here.

The panel holds about 83,000 compounds, 20% with a hit somewhere; the sample as a whole holds those more often.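 48-hour exposure, single concentration, 96-well plates; percent growth endpoint where 0 means no net growth. Active: below 10.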 Values without a mark were called inactive. Calls of active or inactive are those of the source.

Among the test systems are RPMI-8226 leukemia; OVCAR-8 ovarian; OVCAR-5 ovarian; OVCAR-4 ovarian; SK-OV-3 ovarian; IGROV1 ovarian; OVCAR-3 ovarian; HS 578T breast; NCI/ADR-RES ovarian; T-47D breast.
Test in all cases: NCI-60 one-dose screen, 48 h (100 = growth as untreated, 0 = no growth, -100 = all killed)
What all share (details): 10 µM

For `CCOC(=O)N1C/C(=C/c2ccc(Cl)cc2)C(=O)/C(=C/c2ccc(Cl)cc2)C1`, the growth was -11.6% (active) in the experiment with RPMI-8226 leukemia; 27.8% in the experiment with OVCAR-8 ovarian; 120% with OVCAR-5 ovarian; 60.5% in the experiment with OVCAR-4 ovarian; 83.7% in the experiment with SK-OV-3 ovarian; 44% in the experiment with IGROV1 ovarian. Further, the growth is 27.4% in the experiment with OVCAR-3 ovarian, 63.9% with HS 578T breast, 71% with NCI/ADR-RES ovarian and 69.8% in the experiment with T-47D breast.
Turning to `O=c1cc(-c2ccccc2)[nH]n1-c1nc2ccccc2[nH]1`, the growth in the experiment with RPMI-8226 leukemia was 40.2%; in the experiment with OVCAR-8 ovarian, 35%; in the experiment on OVCAR-5 ovarian, 98.6%; in the experiment on OVCAR-4 ovarian, 25.3%; in the experiment on SK-OV-3 ovarian, 75.7%; in the experiment on IGROV1 ovarian it was 38.9%. The growth with OVCAR-3 ovarian was 60.9%; in the experiment with HS 578T breast, 69.5%; in the experiment on NCI/ADR-RES ovarian, 29.1%; in the experiment on T-47D breast, 62%.
Turning to `COc1ccc([N+](=O)[O-])c(C(=O)O)c1`, the growth in the experiment with RPMI-8226 leukemia is 110%; in the experiment with OVCAR-8 ovarian, 101%; with OVCAR-5 ovarian, 102%; with OVCAR-4 ovarian, 102%; in the experiment on SK-OV-3 ovarian, 99.1%; in the experiment on IGROV1 ovarian it was 108%. The growth with OVCAR-3 ovarian was 102%; in the experiment on HS 578T breast, 98.1%; in the experiment with NCI/ADR-RES ovarian, 110%; with T-47D breast it was 93.3%.
In the case of `COc1ccc(S(=O)(=O)Nc2c(/C=C\c3cc(OC)c(OC)c(OC)c3)ccc(OC)c2O)cc1`, the growth in the experiment on RPMI-8226 leukemia was 7.59% (active); in the experiment with OVCAR-8 ovarian, -0.813% (active); with OVCAR-5 ovarian, 29.5%; in the experiment on OVCAR-4 ovarian it was 53%; in the experiment with SK-OV-3 ovarian, 18.5%; in the experiment with IGROV1 ovarian, 33.2%. Moreover, the growth was -8.9% (active) with OVCAR-3 ovarian, -8.12% (active) with HS 578T breast, -2.42% (active) in the experiment on NCI/ADR-RES ovarian and 82.2% with T-47D breast.
In the case of `O=c1[nH]c(-c2ccc(Cl)cc2)nc2sc3c(c12)CCCC3`, the growth is 96.7% in the experiment on RPMI-8226 leukemia; 68% in the experiment on OVCAR-8 ovarian; 103% in the experiment with OVCAR-5 ovarian; 86.2% with OVCAR-4 ovarian; 92% in the experiment with SK-OV-3 ovarian; 82.1% in the experiment on IGROV1 ovarian. Also, the growth in the experiment with OVCAR-3 ovarian is 101%; with HS 578T breast it was 104%; with NCI/ADR-RES ovarian it was 81.8%; in the experiment on T-47D breast, 64.4%.
Regarding `COc1ccc(-c2nc(-c3nc4cc(Cl)c(F)cc4[nH]3)c3ccccn23)cc1`, the growth in the experiment with RPMI-8226 leukemia was 8.97% (active); in the experiment on OVCAR-8 ovarian, 40.5%; with OVCAR-5 ovarian, 98%; with OVCAR-4 ovarian, 57.6%; with SK-OV-3 ovarian, 105%; in the experiment with IGROV1 ovarian, 74.6%. The growth in the experiment on OVCAR-3 ovarian was 81.3%; in the experiment on HS 578T breast, 133%; in the experiment on NCI/ADR-RES ovarian, 60.2%; with T-47D breast it was 39.7%.
Turning to `O=C(Nc1nc(-c2ccccc2Cl)cs1)c1cc(-c2ccc(Cl)cc2)nc2ccc(Cl)cc12`, the growth was 14% with RPMI-8226 leukemia; 1.38% (active) with OVCAR-8 ovarian; 102% in the experiment with OVCAR-5 ovarian; 44% in the experiment on OVCAR-4 ovarian; 82% in the experiment on SK-OV-3 ovarian; 24.4% with IGROV1 ovarian. The growth with OVCAR-3 ovarian was 2.87% (active); in the experiment with HS 578T breast it was 14.9%; with NCI/ADR-RES ovarian it was 2.23% (active); in the experiment on T-47D breast, 64.3%.
`CSc1nn(-c2ccccc2)c2ncnc(Oc3ccc(C)cc3)c12`: the growth is 92.4% in the experiment with RPMI-8226 leukemia; 50.7% in the experiment on OVCAR-8 ovarian; 92.5% in the experiment on OVCAR-5 ovarian; 9.15% (active) with OVCAR-4 ovarian; 75.2% with SK-OV-3 ovarian; 92.7% in the experiment with IGROV1 ovarian. Besides, the growth is 98.1% in the experiment on OVCAR-3 ovarian, 85.9% in the experiment with HS 578T breast, 93.4% with NCI/ADR-RES ovarian and 83.4% in the experiment with T-47D breast.
Take `N=C(N)c1ccc(-c2ccc(-c3cccs3)s2)s1`: the growth in the experiment with RPMI-8226 leukemia was -46.6% (active); in the experiment with OVCAR-8 ovarian, -47.2% (active); with OVCAR-5 ovarian, 0.532% (active); in the experiment with OVCAR-4 ovarian it was -64.1% (active); in the experiment with SK-OV-3 ovarian it was 74.2%; in the experiment on IGROV1 ovarian, 3.96% (active). In addition, the growth was -89.2% (active) in the experiment with OVCAR-3 ovarian, -27.1% (active) with HS 578T breast, -29.3% (active) with NCI/ADR-RES ovarian and 70.2% with T-47D breast.
For the compound `COc1ccc(-c2cc(/C=C3\C(=O)Nc4ccc(OC)cc43)[nH]n2)cc1`, the growth was 20.6% in the experiment with RPMI-8226 leukemia; 48.8% with OVCAR-8 ovarian; 82.5% in the experiment on OVCAR-5 ovarian; 79.8% in the experiment on OVCAR-4 ovarian; 33.6% with SK-OV-3 ovarian; 31.8% in the experiment on IGROV1 ovarian. Moreover, the growth in the experiment with OVCAR-3 ovarian was 2.64% (active); in the experiment with HS 578T breast, 14%; in the experiment on NCI/ADR-RES ovarian, 21.7%; with T-47D breast it was 47.3%.
`COc1ccc2c(c1)C(=O)c1c-2c(OCCN(C)C)nc2ccccc12`: the growth was 17.4% in the experiment on RPMI-8226 leukemia; 14.3% in the experiment with OVCAR-8 ovarian; 63% in the experiment with OVCAR-5 ovarian; 44.1% in the experiment on OVCAR-4 ovarian; 61% in the experiment on SK-OV-3 ovarian; -18.7% (active) with IGROV1 ovarian. The growth in the experiment with OVCAR-3 ovarian was 30.4%; in the experiment with HS 578T breast, 41%; in the experiment with NCI/ADR-RES ovarian, 22.8%; in the experiment on T-47D breast it was 48.2%.
Regarding `COc1cc(Cl)cc(-c2nn(-c3cccc(NC(=O)Nc4cc(C(F)(F)F)cc(C(F)(F)F)c4)c3)cc2-c2ccncc2)c1`, the growth is -17.5% (active) with RPMI-8226 leukemia; -2.46% (active) in the experiment with OVCAR-8 ovarian; 21.6% in the experiment on OVCAR-5 ovarian; 11.9% with OVCAR-4 ovarian; 6.84% (active) in the experiment with SK-OV-3 ovarian; 23% with IGROV1 ovarian. Moreover, the growth was -1.62% (active) with OVCAR-3 ovarian, 5.82% (active) in the experiment on HS 578T breast, 2.37% (active) in the experiment on NCI/ADR-RES ovarian and 6.56% (active) in the experiment with T-47D breast.
As for `Fc1ccc2nc(-c3nc(-c4ccccc4)n4ccccc34)[nH]c2c1`, the growth in the experiment on RPMI-8226 leukemia was -25.9% (active); in the experiment with OVCAR-8 ovarian, -58.7% (active); with OVCAR-5 ovarian, 55.9%; in the experiment on OVCAR-4 ovarian, -71.2% (active); with SK-OV-3 ovarian, -43.2% (active); in the experiment on IGROV1 ovarian it was 1.27% (active). The growth was 0.252% (active) with OVCAR-3 ovarian, -5.1% (active) in the experiment on HS 578T breast, -13.1% (active) in the experiment with NCI/ADR-RES ovarian and -0.867% (active) in the experiment with T-47D breast.
For `CC(=O)N1C/C(=C/c2ccc(Cl)cc2)C(=O)/C(=C/c2ccc(Cl)cc2)C1`, the growth with RPMI-8226 leukemia is -45.2% (active); with OVCAR-8 ovarian it was 4.95% (active); with OVCAR-5 ovarian, 18.2%; with OVCAR-4 ovarian, 10.9%; in the experiment with SK-OV-3 ovarian, -10.9% (active); in the experiment on IGROV1 ovarian, -55.7% (active). For the same compound, the growth in the experiment with OVCAR-3 ovarian was -40.6% (active); with HS 578T breast, 14.5%; in the experiment with NCI/ADR-RES ovarian, 10.4%; in the experiment with T-47D breast, 30.1%.
